From ChEMBL document CHEMBL3988442, “University of Dundee, Small-Polar-MMV Screening Library” (2021)
For some assays here: Results with a measured potency or affinity are listed apart.

Tests used:
Set-up in all cases: scale not given: direction of the effect not stated beside the values
[1] = molecular target: Protein translocase subunit SecA (Escherichia coli (strain K12)) (UniProt P10408); assay: Assay to Identify E. coli SecA ATPase Inhibitors; assay type: functional; conditions: 30 µM
[2] = molecular target: T1, Ubiquitin-activating enzyme e1, putative (Leishmania donovani (strain BPK282A1)) (UniProt E9BSI1); assay: Leishmania donovani Ubiquitin Activating Enzyme (LdE1); assay type: functional; conditions: 30 µM
T1 sequence (whole entry): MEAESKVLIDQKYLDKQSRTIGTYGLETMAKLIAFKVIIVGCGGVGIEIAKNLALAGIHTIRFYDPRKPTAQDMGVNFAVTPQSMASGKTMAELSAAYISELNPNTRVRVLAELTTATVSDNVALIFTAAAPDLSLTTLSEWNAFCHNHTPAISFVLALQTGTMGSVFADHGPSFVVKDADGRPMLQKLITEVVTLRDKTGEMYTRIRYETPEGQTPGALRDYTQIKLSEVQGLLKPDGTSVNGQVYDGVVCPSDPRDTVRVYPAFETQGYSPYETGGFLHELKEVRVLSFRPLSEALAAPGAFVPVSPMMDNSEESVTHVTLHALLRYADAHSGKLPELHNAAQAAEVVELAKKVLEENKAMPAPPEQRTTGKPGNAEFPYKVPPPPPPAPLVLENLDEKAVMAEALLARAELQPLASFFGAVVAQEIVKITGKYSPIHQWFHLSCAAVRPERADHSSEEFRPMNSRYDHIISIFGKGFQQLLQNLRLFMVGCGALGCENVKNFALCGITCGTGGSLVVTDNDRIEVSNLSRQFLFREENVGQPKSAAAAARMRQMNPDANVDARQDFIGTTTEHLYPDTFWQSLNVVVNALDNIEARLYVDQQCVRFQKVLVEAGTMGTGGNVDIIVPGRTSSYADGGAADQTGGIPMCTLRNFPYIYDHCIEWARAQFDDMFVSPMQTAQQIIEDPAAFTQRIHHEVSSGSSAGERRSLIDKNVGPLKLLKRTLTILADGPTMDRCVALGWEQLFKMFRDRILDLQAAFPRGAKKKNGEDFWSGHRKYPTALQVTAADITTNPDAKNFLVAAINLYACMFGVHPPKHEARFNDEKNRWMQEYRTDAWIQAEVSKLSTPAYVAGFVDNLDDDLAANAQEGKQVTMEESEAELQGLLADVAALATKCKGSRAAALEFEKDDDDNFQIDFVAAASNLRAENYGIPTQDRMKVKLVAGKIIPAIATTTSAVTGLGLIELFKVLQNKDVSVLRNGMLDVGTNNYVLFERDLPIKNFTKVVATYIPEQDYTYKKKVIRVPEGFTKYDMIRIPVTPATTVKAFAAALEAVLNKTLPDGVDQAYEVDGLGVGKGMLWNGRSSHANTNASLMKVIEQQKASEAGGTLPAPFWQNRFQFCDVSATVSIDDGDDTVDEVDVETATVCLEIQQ

[3] = molecular target: AMP-activated protein kinase, AMPK (Homo sapiens) (UniProt P54646+O43741+P54619+Q9UGJ0+Q9Y478+Q13131+Q9UGI9); assay: AMP-dependent Kinase enzyme assay. An in vitro enzyme assay that detects ADP turnover that is directly proportional to AMPK activity. This uses naive AMPK that is activated during the assay with MK-8722; assay type: functional; conditions: 30 µM
[4] = molecular target: Sialic acid-binding Ig-like lectin 9 (Homo sapiens) (UniProt Q9Y336); assay: Hs-Siglec9 ALPHAscreen SOP 20170721; conditions: 10 µM
[5] = test system: Trypanosoma cruzi; assay: Trypanosoma cruzi phosphomannomutase and mannose-1-phosphate guanylyltransferase assay; assay type: functional; conditions: 10 µM
[6] = molecular target: T2, Arginase-2, mitochondrial (Homo sapiens) (UniProt P78540); assay: in vitro enzyme assay to detect the production of urea directly proportional to the activity of Arginase II; assay type: functional; conditions: 33.3 µM; also: in the data most compounds retested in dose-response had high values
T2 sequence (whole entry): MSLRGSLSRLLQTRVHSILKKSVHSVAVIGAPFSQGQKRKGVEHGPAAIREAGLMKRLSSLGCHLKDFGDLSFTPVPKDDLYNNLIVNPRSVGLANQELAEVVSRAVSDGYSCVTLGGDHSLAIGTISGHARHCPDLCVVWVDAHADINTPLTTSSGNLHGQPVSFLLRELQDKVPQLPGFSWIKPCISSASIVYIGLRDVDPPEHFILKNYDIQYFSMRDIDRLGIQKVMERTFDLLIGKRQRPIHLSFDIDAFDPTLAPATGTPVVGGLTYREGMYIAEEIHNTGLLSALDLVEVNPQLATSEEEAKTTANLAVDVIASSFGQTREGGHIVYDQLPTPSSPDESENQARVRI

[7] = molecular target: T3, Proteasome subunit beta (Trypanosoma cruzi) (UniProt O96673); assay: Trypanosoma cruzi proteasome chymotrypsin-like activity (TcProtChymo) assay.; also: in the data most compounds retested in dose-response had high values; assay type: functional; conditions: 9.37 µM
T3 sequence (whole entry): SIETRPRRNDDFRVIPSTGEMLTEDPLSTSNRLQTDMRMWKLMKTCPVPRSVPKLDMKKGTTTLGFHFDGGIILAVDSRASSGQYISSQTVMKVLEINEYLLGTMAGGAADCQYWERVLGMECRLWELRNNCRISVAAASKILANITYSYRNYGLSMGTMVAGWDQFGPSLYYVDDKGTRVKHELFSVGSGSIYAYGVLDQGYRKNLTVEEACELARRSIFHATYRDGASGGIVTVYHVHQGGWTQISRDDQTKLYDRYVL

[8] = organism: Homo sapiens; assay: To identify inhibition of the IFN signalling (Jak-Stat) pathway via expression of an eGFP reporter gene under the control of an IFN-stimulated response element (ISRE) containing MxA promoter.; assay type: functional; conditions: 30 µM
[9] = molecular target: T4, Tyrosyl-tRNA synthetase, putative (Trypanosoma cruzi (strain CL Brener)) (UniProt Q4DSP6); assay: Trypanosoma cruzi tyrosyl tRNA synthetase (TcYRS) _High Tyrosine SOP; assay type: functional; conditions: 30 µM; also: in the data most compounds retested in dose-response had high values
T4 sequence (whole entry): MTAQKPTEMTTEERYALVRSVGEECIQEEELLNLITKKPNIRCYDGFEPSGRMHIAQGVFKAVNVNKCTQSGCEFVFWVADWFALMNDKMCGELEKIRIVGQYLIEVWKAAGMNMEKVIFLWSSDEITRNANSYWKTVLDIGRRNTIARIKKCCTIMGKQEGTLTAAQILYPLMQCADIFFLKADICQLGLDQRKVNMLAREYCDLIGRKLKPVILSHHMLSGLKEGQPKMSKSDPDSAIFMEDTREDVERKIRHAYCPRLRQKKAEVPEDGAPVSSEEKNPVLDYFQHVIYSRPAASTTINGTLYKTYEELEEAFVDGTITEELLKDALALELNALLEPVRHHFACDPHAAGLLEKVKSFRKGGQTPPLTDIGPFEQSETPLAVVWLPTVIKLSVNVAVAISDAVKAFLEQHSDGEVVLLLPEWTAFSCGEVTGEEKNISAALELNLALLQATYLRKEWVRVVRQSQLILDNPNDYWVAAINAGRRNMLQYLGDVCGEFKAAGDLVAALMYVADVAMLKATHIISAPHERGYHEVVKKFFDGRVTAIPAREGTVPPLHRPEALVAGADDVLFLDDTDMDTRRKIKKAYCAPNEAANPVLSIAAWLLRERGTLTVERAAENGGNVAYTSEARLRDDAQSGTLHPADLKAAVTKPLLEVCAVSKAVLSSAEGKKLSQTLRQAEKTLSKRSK

[10] = molecular target: T4, Tyrosyl-tRNA synthetase, putative (Trypanosoma cruzi (strain CL Brener)); assay: Trypanosoma cruzi tyrosyl tRNA synthetase (TcYRS) SOP; assay type: functional; conditions: 30 µM
[11] = molecular target: Chromo domain-containing protein 1 (Saccharomyces cerevisiae (strain ATCC 204508 / S288c) (Baker's yeast)) (UniProt P32657); assay: ScCHD-1 Enzyme Inhibition Assay; assay type: functional; conditions: 30 µM; also: in the data most compounds retested in dose-response had high values
Sequence of Chromo domain-containing protein 1 (Saccharomyces cerevisiae (strain ATCC 204508 / S288c) (Baker's yeast)) (P32657 whole entry, the tested form may be a part): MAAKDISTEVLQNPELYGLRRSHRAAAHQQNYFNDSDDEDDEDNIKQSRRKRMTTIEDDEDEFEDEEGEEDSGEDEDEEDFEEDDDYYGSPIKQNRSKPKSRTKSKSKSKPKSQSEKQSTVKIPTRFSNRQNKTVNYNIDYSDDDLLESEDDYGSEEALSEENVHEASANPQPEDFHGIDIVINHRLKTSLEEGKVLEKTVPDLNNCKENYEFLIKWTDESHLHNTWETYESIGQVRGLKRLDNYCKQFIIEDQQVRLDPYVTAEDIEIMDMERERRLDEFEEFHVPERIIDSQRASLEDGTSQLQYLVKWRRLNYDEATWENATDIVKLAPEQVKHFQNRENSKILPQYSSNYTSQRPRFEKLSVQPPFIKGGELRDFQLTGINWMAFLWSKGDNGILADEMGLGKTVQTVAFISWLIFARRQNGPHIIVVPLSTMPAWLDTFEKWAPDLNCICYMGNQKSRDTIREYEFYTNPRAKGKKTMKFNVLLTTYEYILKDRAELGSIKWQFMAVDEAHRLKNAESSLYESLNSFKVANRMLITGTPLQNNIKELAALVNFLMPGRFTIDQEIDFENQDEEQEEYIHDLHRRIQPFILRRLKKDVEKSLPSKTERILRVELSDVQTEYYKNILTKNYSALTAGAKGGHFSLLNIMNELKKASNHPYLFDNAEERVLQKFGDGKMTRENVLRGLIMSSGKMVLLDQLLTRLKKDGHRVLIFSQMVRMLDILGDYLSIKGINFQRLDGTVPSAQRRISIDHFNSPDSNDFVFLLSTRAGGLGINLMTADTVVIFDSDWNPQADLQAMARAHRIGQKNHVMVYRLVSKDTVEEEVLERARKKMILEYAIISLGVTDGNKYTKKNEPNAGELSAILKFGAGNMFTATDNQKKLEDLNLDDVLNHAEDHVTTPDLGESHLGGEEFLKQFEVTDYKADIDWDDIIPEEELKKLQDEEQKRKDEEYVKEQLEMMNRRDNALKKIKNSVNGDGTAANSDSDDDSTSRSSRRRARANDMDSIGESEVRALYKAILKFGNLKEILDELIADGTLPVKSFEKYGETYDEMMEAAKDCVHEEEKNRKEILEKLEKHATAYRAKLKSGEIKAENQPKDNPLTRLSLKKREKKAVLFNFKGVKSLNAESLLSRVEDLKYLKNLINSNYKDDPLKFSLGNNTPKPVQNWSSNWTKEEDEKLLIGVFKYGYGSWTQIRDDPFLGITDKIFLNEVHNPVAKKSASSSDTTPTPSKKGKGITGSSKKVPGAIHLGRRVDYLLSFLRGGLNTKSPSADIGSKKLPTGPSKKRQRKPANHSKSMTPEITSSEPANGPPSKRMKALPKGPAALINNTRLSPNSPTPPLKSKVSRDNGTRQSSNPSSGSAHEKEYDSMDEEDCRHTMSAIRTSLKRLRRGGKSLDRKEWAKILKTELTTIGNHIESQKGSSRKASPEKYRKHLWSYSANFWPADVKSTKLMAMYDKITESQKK

Sequence of Protein translocase subunit SecA (Escherichia coli (strain K12)) (P10408 whole entry): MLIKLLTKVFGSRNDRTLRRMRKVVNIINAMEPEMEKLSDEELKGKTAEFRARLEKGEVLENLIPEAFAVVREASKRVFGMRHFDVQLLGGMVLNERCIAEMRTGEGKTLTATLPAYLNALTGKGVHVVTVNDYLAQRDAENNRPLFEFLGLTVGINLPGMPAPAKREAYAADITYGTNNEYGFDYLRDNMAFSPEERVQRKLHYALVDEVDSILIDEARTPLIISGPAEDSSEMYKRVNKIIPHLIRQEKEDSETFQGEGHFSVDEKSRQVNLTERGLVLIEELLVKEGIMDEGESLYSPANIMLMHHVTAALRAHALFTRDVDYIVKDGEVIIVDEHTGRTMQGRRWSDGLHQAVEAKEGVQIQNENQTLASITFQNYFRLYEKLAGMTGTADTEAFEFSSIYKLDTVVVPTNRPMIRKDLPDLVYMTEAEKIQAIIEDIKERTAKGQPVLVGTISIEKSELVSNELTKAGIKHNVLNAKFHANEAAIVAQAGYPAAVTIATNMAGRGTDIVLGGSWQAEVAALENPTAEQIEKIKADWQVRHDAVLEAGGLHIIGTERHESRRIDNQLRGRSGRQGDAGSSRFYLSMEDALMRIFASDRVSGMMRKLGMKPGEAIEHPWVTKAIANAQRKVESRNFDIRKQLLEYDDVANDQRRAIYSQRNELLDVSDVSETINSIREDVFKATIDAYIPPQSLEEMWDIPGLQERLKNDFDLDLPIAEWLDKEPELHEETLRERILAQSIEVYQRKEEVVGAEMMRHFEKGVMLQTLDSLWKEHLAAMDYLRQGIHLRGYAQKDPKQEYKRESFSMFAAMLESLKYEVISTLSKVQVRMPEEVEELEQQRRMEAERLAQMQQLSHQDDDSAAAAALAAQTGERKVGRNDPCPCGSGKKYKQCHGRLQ
Sequence of Sialic acid-binding Ig-like lectin 9 (Homo sapiens) (Q9Y336 whole entry): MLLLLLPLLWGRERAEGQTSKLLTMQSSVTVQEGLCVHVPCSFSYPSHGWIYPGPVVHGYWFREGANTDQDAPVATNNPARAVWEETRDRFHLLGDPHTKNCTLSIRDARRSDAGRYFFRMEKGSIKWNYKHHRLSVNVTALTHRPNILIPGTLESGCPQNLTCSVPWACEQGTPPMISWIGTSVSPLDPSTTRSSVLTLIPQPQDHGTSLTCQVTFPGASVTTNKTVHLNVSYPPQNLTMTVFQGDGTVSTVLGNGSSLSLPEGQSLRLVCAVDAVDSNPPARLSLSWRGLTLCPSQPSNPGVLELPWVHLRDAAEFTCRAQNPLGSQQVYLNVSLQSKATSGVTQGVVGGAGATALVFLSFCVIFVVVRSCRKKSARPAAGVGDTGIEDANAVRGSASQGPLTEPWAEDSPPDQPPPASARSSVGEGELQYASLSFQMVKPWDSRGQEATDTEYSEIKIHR

| SMILES | Percent Effect [1] [%] | Percent Effect [2] [%] | Percent Effect [3] [%] | Percent Effect [4] [%] | Percent Effect [5] [%] | Percent Effect [6] [%] | Percent Effect [7] [%] | Percent Effect [8] [%] | Percent Effect [9] [%] | Percent Effect [10] [%] | Percent Effect [11] [%] |
| --- | --- | --- | --- | --- | --- | --- | --- | --- | --- | --- | --- |
| NC(=O)COc1cccc(C(=O)Nc2cnc3n2CCCC3)c1 | -4.34 | 6.94 | -7.99 | 1.81 | -1.26 | 6.18 | 10.7 | -0.649 | 8.42 | 15.4 | -3.57 |
| COc1c(CNC2CCCc3ccccc32)c(C(C)C)nn1C (configuration not stated) | -5.37 | 21.6 | -16.6 | 17.5 | 7.71 | -5.73 | 3.59 | 6.78 | 4.95 | 18.3 | -4.82 |
| Cc1ccc(-c2cc(N)c(=O)n(CC(=O)NC3CCCCC3)n2)s1 | -4.68 | 6.76 | 14.2 | 4.48 | -4.74 | 4.41 | 8.42 | 15.6 | 1.07 | 6.49 | -8.72 |
| CC(Cn1cccn1)NC(=O)Nc1ccc(N(C)C)nc1 (configuration not stated) | -4.33 | 1.39 | -12.7 | -12 | -7.09 | 0.883 | 22.3 | 10.8 | 1.05 | -2.56 | -1.82 |
| O=C(NCc1cc[nH]n1)NCC(c1ccccc1Cl)N1CCCC1 (configuration not stated) | -5.47 | 5.41 | -5.47 | 2.23 | -2.25 | 4.22 | 13.1 | -4.64 | 5.38 | 13.6 | -1.7 |
| O=C(c1ccc2c(c1)CCCC2)N1CCOCC1c1ncon1 (configuration not stated) | -2.2 | 5.41 | -9.67 | 7.55 | 2.17 | -5.61 | 9.37 | 5.93 | 3.45 | 13.6 | -8.29 |
| N#Cc1ccc(OC2CCN(C(=O)c3ccc4c(c3)OCO4)CC2)nc1 | -3.87 | 13.7 | -6.59 | 16.4 | 6.07 | -0.909 | 2.13 | 8.98 | 3.23 | 15 | -2.59 |
| CCCNC(=O)Cn1cc(-c2ccccc2)cn1 | -4.24 | 8.86 | 12.1 | -0.382 | -5.64 | -0.645 | 4.97 | 8.94 | 2.08 | 7.59 | -18.4 |
| CC(C)Cc1noc(CN2CCN(CCO)CC2)n1 | -0.954 | 10.5 | 1.51 | -0.0672 | -2.07 | 0.766 | 12 | 11.2 | 3.43 | 9.76 | -8.48 |
| CC(C)c1cc(NC(=O)CN2CCCC2Cn2cccn2)on1 (configuration not stated) | -5.87 | 5.26 | -3.45 | -1.04 | -1.59 | 3.24 | -0.761 | 15.3 | 7.39 | 6.17 | 9.14 |
| O=C(N1CCCO1)[C@@]12CCO[C@@H]1CCN(Cc1ccccc1)C2 | -2.49 | 2.67 | -2.01 | 8.06 | -4.25 | -22.8 | 6.67 | 0.724 | 4.17 | 10 | -6.13 |
| O=C(O)c1coc(COc2cccc(F)c2)n1 | -5.01 | 16.2 | -4.57 | 33.9 | 5.77 | 19.6 | 18.4 | -3.93 | 5.38 | 16.1 | -12.4 |
| c1ccc(-c2noc(CN3CCc4cncnc4C3)n2)nc1 | -3.61 | 10.5 | -27.7 | 10.3 | 8.65 | 1.92 | 9.02 | -4.25 | 13.2 | 12.2 | -10.6 |
| CCc1ccc(NS(=O)(=O)CC2=NC(=O)n3cccc3C2=O)cc1 | 1.25 | -17.3 | 11.5 | 5.52 | -0.786 | -7.57 | 6.1 | 0.554 | -8.47 | -12.8 | 3.49 |
| Cn1cc(CN2CCCN(C(=O)c3cc(Cl)cn3C)CC2)cn1 | -2.96 | 13.2 | -8.7 | -2.03 | -6.39 | -3.45 | 20.6 | 28 | 1.47 | 7.32 | -9.82 |
| O=C(NS(=O)(=O)c1ccc2c(c1)OCCO2)c1ccc(Br)cc1F | -3.37 | -13.9 | 13.5 | 1.7 | -2.36 | 1.07 | 12 | -21.1 | -13.5 | -15.2 | -10.5 |
| NC(=O)c1cnn2c1NCC(CNCCc1ccco1)C2 (configuration not stated) | -1.64 | 2.63 | 2.04 | -0.712 | -5.26 | 3.45 | 8.86 | 7.72 | 2.45 | 7.32 | -1.74 |
| CCN1CC(C(=O)N2CCC(Oc3ccccc3Cl)CC2)CC1=O (configuration not stated) | -1.39 | 2.74 | 6.94 | -1.45 | -11.5 | -4.39 | 16.7 | 42.2 | 3.12 | -30.9 | -5.81 |
| COC[C@@]12CCO[C@@H]1CCN(Cc1ccccc1F)C2 | -2.12 | 11 | -5.09 | 8.1 | 5.75 | -2.79 | 10.5 | 3.87 | 4.17 | 8.64 | -4.87 |
| COC(=O)C(c1cc(F)ccc1F)N(C)C(=O)c1csnn1 (configuration not stated) | 1.09 | 16.5 | 3.37 | -5.43 | -5.64 | -1.5 | 14.4 | 21.4 | 6.25 | 12.7 | -27.1 |
| O=C(C1CCCCN1Cc1nc(-c2ccco2)no1)N1CCCC1 (configuration not stated) | -8.23 | -2.7 | 7.91 | 4.5 | -5.11 | -1.66 | 2.33 | 6.46 | 0 | 3.66 | 5.11 |
| CC(C)(C)c1cnc(CN2CCC[C@H]2CO)o1 | -1.75 | -5.2 | 4.08 | 12.3 | 5.62 | -0.712 | -1.01 | -3.74 | 7.77 | 9.76 | -5.64 |
